Reference: PubChem BioAssay (NCATS)
Values without a mark were called inactive. Records with an inconclusive call do not appear. Calls of active or inactive are those of the source. The call rests on the fitted dose curve; in most records, active means well fitted cell-killing curve with a large enough effect; inconclusive means small, poorly fitted or top-dose-only effect; inactive means flat fitted curve, though single readings scatter.

Assay: Cell Viability - LYMP2-022 (AID 987); further: nearly all actives have a fitted effect of over 55% in size;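 on viability change, negative = cytotoxic: 0% = DMSO alone and full effect = tetraoctylammonium bromide at 92 µM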
Settings: LYMP2-022 lymphoblastoid cell viability; series mostly up to 92.2 µM; viability change, negative = cytotoxic: at the top concentration
Outline: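 Luminescent ATP read-out (CellTiter-Glo, 30 min, RT) after 24 hr, 37 C compound exposure of 2500 human lymphoblastoid cells/well in complete medium. Cytotoxicity taken as concentration-dependent ATP loss; AC50 from standard Hill equation.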
Potency means the concentration at half of the fitted maximal effect.

Row | SMILES | viability change, negative = cytotoxic | Potency
1 | CCNc1nc(Cl)nc(NC(C)C)n1 | -6.17% | 
2 | ClC1=C(Cl)C2(Cl)C3C4CC(C5OC45)C3C1(Cl)C2(Cl)Cl (stereo unspecified) |  | 39.8 µM (active)
3 | ClC(Cl)=C(c1ccc(Cl)cc1)c1ccc(Cl)cc1 |  | inactive
4 | O=C(O)COc1ccc(Cl)cc1Cl |  | inactive
5 | COC(=O)NC(=S)Nc1ccccc1NC(=S)NC(=O)OC | -12.1% | 
6 | C/C=C/c1ccc2c(c1)OCO2 | -6.45% | 
7 | COP(=S)(OC)Oc1ccc([N+](=O)[O-])cc1 | 2.03% | 
8 | C=CCc1ccc(OC)cc1 | -5.95% | 
9 | c1ccc(N=Nc2ccccc2)cc1 | -28% | 

Assay: Cell Viability - LYMP2-024 (AID 988); further: nearly all actives have a fitted effect of over 60% in size;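 on activity change, negative = cytotoxicity: plate controls were DMSO only for no effect and 92 µM tetraoctylammonium bromide for full effect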
Settings: LYMP2-024 lymphoblastoid cell viability; series mostly up to 92.2 µM; activity change, negative = cytotoxicity: at the top concentration
Outline: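 ATP-based luminescence (CellTiter-Glo, 30 min RT) after 24 h compound exposure at 37 C of 2500 lymphoblastoid cells/well; decrease in ATP taken as cytotoxicity. qHTS concentration-response fitted to standard Hill equation for AC50.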

Row | SMILES | activity change, negative = cytotoxicity | Potency
10 | CCNc1nc(Cl)nc(NC(C)C)n1 | -26% | 
11 | ClC1=C(Cl)C2(Cl)C3C4CC(C5OC45)C3C1(Cl)C2(Cl)Cl (stereo unspecified) |  | 39.8 µM (active)
12 | ClC(Cl)=C(c1ccc(Cl)cc1)c1ccc(Cl)cc1 |  | inactive
13 | O=C(O)COc1ccc(Cl)cc1Cl |  | inactive
14 | COC(=O)NC(=S)Nc1ccccc1NC(=S)NC(=O)OC | -6.37% | 
15 | C/C=C/c1ccc2c(c1)OCO2 | -5.41% | 
16 | COP(=S)(OC)Oc1ccc([N+](=O)[O-])cc1 | -13.1% | 
17 | C=CCc1ccc(OC)cc1 | -1.73% | 
18 | ClC1=C(Cl)C2(Cl)C3C(Cl)C=CC3C1(Cl)C2(Cl)Cl (stereo unspecified) | -21.2% | 
19 | c1ccc(N=Nc2ccccc2)cc1 | -22.4% | 
20 | CCc1cccc(CC)c1N(COC)C(=O)CCl |  | 50.1 µM (active)

Assay: Cell Viability - LYMP2-026 (AID 989); further: nearly all actives have a fitted effect of over 50% in size; on activity change, negative = cytotoxic: on the % scale 0 is the no-effect control and ±100 the full control effect
Settings: LYMP2-026 lymphoblastoid cell viability, qHTS; series mostly up to 92.2 µM; activity change, negative = cytotoxic: at the top concentration
Outline: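 qHTS cytotoxicity: 2500 cells/well, 5 hr 37 C, compound 24 hr 37 C, CellTiter-Glo 30 min RT, luminescence. Tetraoctylammonium bromide positive control. AC50 via standard Hill fit.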

Row | SMILES | activity change, negative = cytotoxic | Potency
21 | CCNc1nc(Cl)nc(NC(C)C)n1 | -1.88% | 
22 | ClC1=C(Cl)C2(Cl)C3C4CC(C5OC45)C3C1(Cl)C2(Cl)Cl (stereo unspecified) |  | 39.8 µM (active)
23 | ClC(Cl)=C(c1ccc(Cl)cc1)c1ccc(Cl)cc1 |  | inactive
24 | ClC1=C(Cl)C2(Cl)C3C4C=CC(C4)C3C1(Cl)C2(Cl)Cl (stereo unspecified) |  | 50.1 µM (active)
25 | O=C(O)COc1ccc(Cl)cc1Cl |  | inactive
26 | COC(=O)NC(=S)Nc1ccccc1NC(=S)NC(=O)OC | -0.932% | 
27 | C/C=C/c1ccc2c(c1)OCO2 | -6.91% | 
28 | COP(=S)(OC)Oc1ccc([N+](=O)[O-])cc1 | -5.64% | 
29 | C=CCc1ccc(OC)cc1 | -6.93% | 
30 | ClC1=C(Cl)C2(Cl)C3C(Cl)C=CC3C1(Cl)C2(Cl)Cl (stereo unspecified) | -21.7% | 
31 | CNC(=O)O/N=C/C(C)(C)SC | -21.4% | 
32 | c1ccc(N=Nc2ccccc2)cc1 | -16.2% | 

Assay: Cell Viability - LYMP1-002 - Assay at 24 hr (AID 993); on activity change, negative = cytotoxicity: on the % scale 0 is the no-effect control and ±100 the full control effect
Settings: LYMP1-002 lymphoblastoid cells viability; series mostly up to 92.2 µM; activity change, negative = cytotoxicity: at the top concentration
Outline: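 CellTiter-Glo luminescence (intracellular ATP) after 24 h compound exposure, 37 C, in LYMP1-002 human lymphoblastoid cells; decreased ATP taken as cytotoxicity. AC50 from standard Hill fit of concentration-response curves.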

Row | SMILES | activity change, negative = cytotoxicity | Potency
33 | CCNc1nc(Cl)nc(NC(C)C)n1 | 0.762% | 
34 | ClC1=C(Cl)C2(Cl)C3C4CC(C5OC45)C3C1(Cl)C2(Cl)Cl (stereo unspecified) |  | 12.6 µM (active)
35 | ClC(Cl)=C(c1ccc(Cl)cc1)c1ccc(Cl)cc1 |  | inactive
36 | O=C(O)COc1ccc(Cl)cc1Cl |  | inactive
37 | COC(=O)NC(=S)Nc1ccccc1NC(=S)NC(=O)OC | -3.52% | 
38 | C/C=C/c1ccc2c(c1)OCO2 | 3.35% | 
39 | COP(=S)(OC)Oc1ccc([N+](=O)[O-])cc1 | -2.43% | 
40 | C=CCc1ccc(OC)cc1 | -2.72% | 
41 | CNC(=O)O/N=C/C(C)(C)SC | 1.55% | 
42 | c1ccc(N=Nc2ccccc2)cc1 | -1.53% | 
43 | CCc1cccc(CC)c1N(COC)C(=O)CCl | -6.98% | 

Assay: Cell Viability - LYMP1-002 - Assay at 40 hr (AID 994); further: nearly all actives have a fitted effect of over 60% in size;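 on viability change, negative = cytotoxic: 0% = DMSO only and full inhibition = 92 µM tetraoctylammonium bromide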
Settings: LYMP1-002 lymphoblastoid cell viability; series mostly up to 92.2 µM; viability change, negative = cytotoxic: at the top concentration
Outline: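 qHTS cytotoxicity; 2500 cells/well, 5 hr 37 C settle, compound 40 hr 37 C. CellTiter-Glo, 30 min RT, luminescence (ATP). Concentration-response, Hill fit → AC50. Pos. ctrl tetraoctylammonium bromide.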

Row | SMILES | viability change, negative = cytotoxic | Potency
44 | CCNc1nc(Cl)nc(NC(C)C)n1 | -10.6% | 
45 | ClC1=C(Cl)C2(Cl)C3C4CC(C5OC45)C3C1(Cl)C2(Cl)Cl (stereo unspecified) |  | 12.6 µM (active)
46 | ClC(Cl)=C(c1ccc(Cl)cc1)c1ccc(Cl)cc1 |  | inactive
